In PubChem BioAssay (Tox21):
Records with an inconclusive call do not appear. Active and inactive are the calls of the source. Calls come from the whole dose curve; as a rule, active = well fitted curve in the direction sought with a large enough effect in the repeat runs; inconclusive = weak or mixed curves; inactive = no such curve, though single readings can be large; an effect the other way counts as inactive or inconclusive.

Experiments:
[1] = qHTS RealTime-Glo MT Cell Viability Assay in HEK293 cells - 0 hour (AID 1224880); note: top concentration of the series differs between compounds; nearly all actives have a fitted effect of over 45% in size
Procedure, shortened: (§1)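 HEK293 cells mixed with RealTime-Glo reagents (NanoLuc plus cell-permeant prosubstrate) at 600 cells/well, preincubated 5 h at 37 C/5% CO2, then given 23 nL compound in DMSO. Nonlytic luminescence from viable cells was read at 0, 8, 16, 24, 32 and 40 h.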

[2] = A CellTox Green Cytotoxicity Assay to monitor cytotoxicity in HEK293 cells - 32 hour (AID 1224881); note: nearly all actives have a fitted effect of over 40% in size; note: potency is the fitted concentration of half-maximal effect
Procedure, shortened: (§2)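 HEK293 cells premixed with CellTox Green dye were seeded at 600 cells/well and left 5 h at 37 C/5% CO2 before pin transfer of 23 nL compound in DMSO. Fluorescence from dye bound to dead-cell DNA was read during 40 h treatment.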

[3] = A CellTox Green Cytotoxicity Assay to monitor cytotoxicity in HepG2 cells - 0 hour (AID 1224882); note: nearly all actives have a fitted effect of over 35% in size
Procedure, shortened: (§3)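 HepG2 cells were seeded together with the CellTox Green dye at 600 cells/well, left 5 h at 37 C/5% CO2, then given compounds in DMSO. Fluorescence from dye bound to dead-cell DNA was read repeatedly over 40 h of treatment at 37 C.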

[4] = A CellTox Green Cytotoxicity Assay to monitor cytotoxicity in HepG2 cells - 32 hour (AID 1224883); note: nearly all actives have a fitted effect of over 50% in size; note: potency is the fitted concentration of half-maximal effect
Procedure, shortened: as §3

[5] = A CellTox Green Cytotoxicity Assay to monitor cytotoxicity in HEK293 cells - 8 hour (AID 1224884); note: nearly all actives have a fitted effect of over 35% in size
Procedure, shortened: as §2

[6] = qHTS RealTime-Glo MT Cell Viability Assay in HepG2 cells - 16 hour (AID 1224885); note: nearly all actives have a fitted effect of over 50% in size
Procedure, shortened: (§4)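 Cells + NanoLuc/prosubstrate dispensed (600 cells/well) → 5 h at 37 C/5% CO2 → compounds in DMSO transferred → 40 h incubation at 37 C, luminescence read at 0, 8, 16, 24, 32, 40 h.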

[7] = qHTS RealTime-Glo MT Cell Viability Assay in HEK293 cells - 8 hour (AID 1224887); note: nearly all actives have a fitted effect of over 50% in size; note: potency is the fitted concentration of half-maximal effect
Procedure, shortened: as §1

[8] = A CellTox Green Cytotoxicity Assay to monitor cytotoxicity in HEK293 cells - 16 hour (AID 1224888); note: nearly all actives have a fitted effect of over 35% in size
Procedure, shortened: as §2

[9] = qHTS RealTime-Glo MT Cell Viability Assay in HepG2 cells - 0 hour (AID 1224889); note: nearly all actives have a fitted effect of over 50% in size
Procedure, shortened: as §4

[10] = qHTS RealTime-Glo MT Cell Viability Assay in HEK293 cells - 24 hour (AID 1224886); note: nearly all actives have a fitted effect of over 50% in size; note: potency is the fitted concentration of half-maximal effect
Procedure, shortened: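 Tox21 10K qHTS, HEK293, 600 cells/well, RealTime-Glo reagent co-dispensed with cells; 5 h preincubation, compound by pintool, 37 C, luminescence at 0–40 h.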

Measured: Potency

CCOP(=S)(OCC)Oc1cc(Cl)c(Br)cc1Cl
not listed: [10]
inactive: all other assays above

Cc1c(F)c(F)c(COC(=O)C2C(/C=C(\Cl)C(F)(F)F)C2(C)C)c(F)c1F (configuration not stated)
inactive: all assays above

CCOc1ccc(C(C)(C)COCc2cccc(Oc3ccccc3)c2)cc1
inactive: all assays above

N#Cc1cc(I)c(O)c(I)c1
not listed: [10]
inactive: all other assays above

COc1cc(Cl)c(OC)cc1Cl
inactive: all assays above

CCCCC(CC)COP(=O)(Oc1ccccc1)Oc1ccccc1 (configuration not stated)
not listed: [10]
inactive: all other assays above

C=CC(=O)NCNC(=O)C=C
inactive: all assays above

C#CCOC(C(=O)OCCN(C)C)(c1ccccc1)c1ccccc1
inactive: all assays above

CC1(C)CCC(Cc2ccc(Cl)cc2)C1(O)Cn1cncn1 (configuration not stated)
active: [4] 54.9 µM | [10] 24.5 µM
not listed: [6] | [7]
inactive: all other assays above

NNC(=O)c1cccnc1
inactive: all assays above

Cc1ccccc1C(=O)Nc1cccc(OC(C)C)c1
not listed: [10]
inactive: all other assays above

Clc1cc(Cl)c(Cl)c(Cl)c1
inactive: all assays above

O=C(CBr)OCc1ccccc1
not listed: [10]
inactive: all other assays above

N#CCC#N
not listed: [10]
inactive: all other assays above

O=C(Nc1ccccc1)Nc1cnns1
active: [10] 24.5 µM
not listed: [7]
inactive: all other assays above

CN1C(=O)C(O)N=C(c2ccccc2)c2cc(Cl)ccc21 (configuration not stated)
not listed: [10]
inactive: all other assays above

O=[N+]([O-])c1cc(C(F)(F)F)cc([N+](=O)[O-])c1Cl
active: [7] 43.8 µM
not listed: [10]
inactive: all other assays above

CC(C)=CCOc1c2occc2cc2ccc(=O)oc12
not listed: [6]
inactive: all other assays above

OC(c1ccc(Cl)cc1)(c1ccc(Cl)cc1)c1cccnc1
active: [10] 38.9 µM
not listed: [6] | [7]
inactive: all other assays above

NCCCNCCCN
active: [2] 62.6 µM
not listed: [8]
inactive: all other assays above

Cl/C=C\C[N+]12CN3CN(CN(C3)C1)C2
not listed: [10]
inactive: all other assays above

C[C@@H]1CC[C@H]2[C@@H](C)C(=O)O[C@@H]3O[C@@]4(C)CC[C@@H]1[C@]32OO4
inactive: all assays above

O=C(O)c1ccccc1C(=O)Nc1cccc2ccccc12
not listed: [10]
inactive: all other assays above

CCOC(=O)COc1cc(-c2nn(C)c(OC(F)F)c2Cl)c(F)cc1Cl
inactive: all assays above

CCOP(=O)(OCC)O/C(=C/Cl)c1ccc(Cl)cc1Cl
active: [10] 24.5 µM
not listed: [7]
inactive: all other assays above
